Where “and” joins values, the source holds several entries; their conditions need not be identical. Equal entries are not always repeated. Unmarked numbers belong to inactive results. Inconclusive results are not listed. Where a call stands in place of a potency, no number is given. Calls of active or inactive are those of the source. Unless noted, the call rests on the fitted dose curve; in most records, active means well fitted curve in the direction sought with a large enough effect; inconclusive means small, poorly fitted or top-dose-only effect, or another doubt; inactive means no such curve, though single readings can be large; an effect the other way counts as inactive or inconclusive.
Columns and labels:
[1] = target: T1, Hexokinase-4 (Homo sapiens) + Glucokinase regulatory protein (Homo sapiens) (UniProt P35557+Q14397); assay: qHTS assay for inhibitors of recombinant human GCK-GKRP interaction: ADP-Glo assay (AID 743206)
T1 sequence (P35557 whole entry, looked up): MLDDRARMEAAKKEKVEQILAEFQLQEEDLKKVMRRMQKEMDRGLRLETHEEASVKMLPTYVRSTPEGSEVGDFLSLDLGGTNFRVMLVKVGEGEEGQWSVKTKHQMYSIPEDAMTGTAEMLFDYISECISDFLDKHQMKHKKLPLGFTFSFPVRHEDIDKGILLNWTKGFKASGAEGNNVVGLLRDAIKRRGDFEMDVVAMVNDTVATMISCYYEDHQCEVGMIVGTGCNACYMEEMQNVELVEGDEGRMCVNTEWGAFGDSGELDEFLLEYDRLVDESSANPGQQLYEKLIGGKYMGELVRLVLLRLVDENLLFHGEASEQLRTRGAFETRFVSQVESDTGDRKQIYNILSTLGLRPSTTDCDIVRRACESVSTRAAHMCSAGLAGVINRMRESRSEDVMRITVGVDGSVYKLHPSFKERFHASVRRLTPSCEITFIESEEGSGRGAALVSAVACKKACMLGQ
T1 sequence (Q14397 whole entry, looked up): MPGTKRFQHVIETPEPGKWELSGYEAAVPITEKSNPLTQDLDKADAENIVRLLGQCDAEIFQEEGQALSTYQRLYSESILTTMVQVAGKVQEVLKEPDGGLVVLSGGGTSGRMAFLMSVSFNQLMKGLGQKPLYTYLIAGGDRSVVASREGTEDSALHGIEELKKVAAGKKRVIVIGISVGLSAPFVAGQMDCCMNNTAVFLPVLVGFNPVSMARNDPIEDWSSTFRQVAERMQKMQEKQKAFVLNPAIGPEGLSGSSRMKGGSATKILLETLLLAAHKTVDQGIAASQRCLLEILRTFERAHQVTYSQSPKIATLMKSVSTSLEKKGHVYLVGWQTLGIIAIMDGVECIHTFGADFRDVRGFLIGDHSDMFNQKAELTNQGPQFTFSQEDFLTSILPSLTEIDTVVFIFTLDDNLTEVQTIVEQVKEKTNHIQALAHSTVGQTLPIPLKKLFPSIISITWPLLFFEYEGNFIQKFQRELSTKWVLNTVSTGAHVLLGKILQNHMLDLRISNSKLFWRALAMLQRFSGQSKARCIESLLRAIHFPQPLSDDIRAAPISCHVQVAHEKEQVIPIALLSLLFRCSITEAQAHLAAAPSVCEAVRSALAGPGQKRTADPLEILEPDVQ
Summary of the method: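 GST-GCK and FLAG-GKRP (15 nM each in the dispensed mix, with 2 uM S6P) react with 0.4 mM ATP and 5 mM glucose (final) in Hepes pH 7.6 for 60 min at room temperature. ADP is measured by ADP-Glo luminescence.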

[2] = target: T1, Hexokinase-4 (Homo sapiens) + Glucokinase regulatory protein (Homo sapiens); assay: qHTS assay for inhibitors of recombinant human GCK-GKRP interaction: HTRF assay (AID 743207)
Summary of the method: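 Titration screening format: recombinant GST-GCK and FLAG-GKRP at 5 nM, S6P at 2 uM, labelled anti-tag antibodies, 60 min at RT, dual-wavelength HTRF readout.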

[3] = qHTS Assay for Identifying Gametocytocidal Compounds (AID 743244);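 further: actives lower the fluorescent signal which means gametocytes are killed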; conditions: P. falciparum 3D7 stage III-V gametocytes, alamarBlue, 72 h; max response: stronger effect = lower value
Summary of the method: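 P. falciparum 3D7 stage III–V gametocytes (20,000 cells/well) were exposed to compounds for 72 h at 37 °C, 5% CO2. AlamarBlue was then added for 24 h; decreased resorufin fluorescence (Ex 525/Em 598 nm) indicated loss of viability.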

[4] = target: Atrial natriuretic peptide receptor 1 (Homo sapiens) (UniProt P16066); assay: Natriuretic polypeptide receptor (hNpr1) antagonism - Pilot screen (AID 1347049; calls by dose curve;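 further: agonist-evoked cGMP luminescence read 20 min after hNppA addition; series mostly up to about 58 µM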)
Atrial natriuretic peptide receptor 1 (Homo sapiens), sequence (P16066 whole entry, looked up): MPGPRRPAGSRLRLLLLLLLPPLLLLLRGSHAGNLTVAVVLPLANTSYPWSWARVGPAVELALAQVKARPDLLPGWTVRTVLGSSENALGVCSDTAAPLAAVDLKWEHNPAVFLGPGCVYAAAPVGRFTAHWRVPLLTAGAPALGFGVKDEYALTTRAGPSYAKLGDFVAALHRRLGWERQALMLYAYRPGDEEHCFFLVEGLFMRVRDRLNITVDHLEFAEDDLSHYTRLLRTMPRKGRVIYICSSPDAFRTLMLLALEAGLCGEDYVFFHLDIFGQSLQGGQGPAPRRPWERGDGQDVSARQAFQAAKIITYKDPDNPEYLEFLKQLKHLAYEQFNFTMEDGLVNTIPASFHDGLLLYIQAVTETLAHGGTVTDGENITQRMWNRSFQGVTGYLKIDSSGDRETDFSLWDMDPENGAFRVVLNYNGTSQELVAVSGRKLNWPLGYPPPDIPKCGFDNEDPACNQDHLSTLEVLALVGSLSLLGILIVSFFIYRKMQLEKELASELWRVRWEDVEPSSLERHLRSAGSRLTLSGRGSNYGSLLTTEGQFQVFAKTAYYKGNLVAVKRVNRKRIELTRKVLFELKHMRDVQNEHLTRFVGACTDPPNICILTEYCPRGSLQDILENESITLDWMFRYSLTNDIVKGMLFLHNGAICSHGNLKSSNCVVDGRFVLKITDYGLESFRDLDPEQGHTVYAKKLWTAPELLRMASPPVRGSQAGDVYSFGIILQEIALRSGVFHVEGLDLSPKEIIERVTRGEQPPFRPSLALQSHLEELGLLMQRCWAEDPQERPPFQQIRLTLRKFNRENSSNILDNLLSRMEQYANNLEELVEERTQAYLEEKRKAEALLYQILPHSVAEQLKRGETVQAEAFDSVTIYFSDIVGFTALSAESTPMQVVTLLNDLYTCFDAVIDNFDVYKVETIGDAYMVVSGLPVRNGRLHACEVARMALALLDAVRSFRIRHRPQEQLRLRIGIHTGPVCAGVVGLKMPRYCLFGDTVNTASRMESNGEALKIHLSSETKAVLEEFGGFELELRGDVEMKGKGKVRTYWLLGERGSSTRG
Summary of the method: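 Readout is cGMP-driven firefly luciferase luminescence in HEK293 cells carrying hNpr1 and a PDE5-domain GloSensor, read before and 20 min after 0.1 nM hNppA stimulation. Cells had 2% substrate reagent for 2 h and test compound for 30 min.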

[5] = target: Atrial natriuretic peptide receptor 2 (Homo sapiens) (UniProt P20594); assay: Natriuretic polypeptide receptor (hNpr2) antagonism - Pilot subtype selectivity assay (AID 1347050; calls by dose curve)
Atrial natriuretic peptide receptor 2 (Homo sapiens), sequence (P20594 whole entry, looked up): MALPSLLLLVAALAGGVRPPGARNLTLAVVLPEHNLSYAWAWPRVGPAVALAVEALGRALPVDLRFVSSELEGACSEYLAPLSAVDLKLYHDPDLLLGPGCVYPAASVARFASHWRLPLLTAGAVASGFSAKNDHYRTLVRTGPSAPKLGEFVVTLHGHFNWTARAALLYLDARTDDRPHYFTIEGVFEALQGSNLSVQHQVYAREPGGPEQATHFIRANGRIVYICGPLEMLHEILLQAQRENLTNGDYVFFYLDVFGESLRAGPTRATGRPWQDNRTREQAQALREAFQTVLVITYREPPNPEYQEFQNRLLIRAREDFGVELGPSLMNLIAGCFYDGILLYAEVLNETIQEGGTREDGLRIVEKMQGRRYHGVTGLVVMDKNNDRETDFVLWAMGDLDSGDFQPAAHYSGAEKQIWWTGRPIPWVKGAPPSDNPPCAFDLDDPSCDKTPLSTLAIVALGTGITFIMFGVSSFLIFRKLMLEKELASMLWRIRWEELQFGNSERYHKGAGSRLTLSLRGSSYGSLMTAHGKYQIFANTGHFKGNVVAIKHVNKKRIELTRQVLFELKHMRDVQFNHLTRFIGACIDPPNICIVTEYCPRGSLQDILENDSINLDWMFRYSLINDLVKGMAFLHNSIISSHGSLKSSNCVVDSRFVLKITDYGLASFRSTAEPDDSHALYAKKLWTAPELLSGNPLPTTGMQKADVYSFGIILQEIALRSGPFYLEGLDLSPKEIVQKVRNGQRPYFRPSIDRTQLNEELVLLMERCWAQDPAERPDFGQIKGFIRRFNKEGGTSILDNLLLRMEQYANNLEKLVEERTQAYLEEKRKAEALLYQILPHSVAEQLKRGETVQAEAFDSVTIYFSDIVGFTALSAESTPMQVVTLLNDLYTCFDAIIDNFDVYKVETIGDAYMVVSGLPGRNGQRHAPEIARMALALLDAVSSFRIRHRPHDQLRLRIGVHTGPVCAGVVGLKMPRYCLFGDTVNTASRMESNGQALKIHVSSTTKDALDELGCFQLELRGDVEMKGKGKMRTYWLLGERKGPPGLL
Summary of the method: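 Pilot selectivity screen against hNpr2: HEK293 cGMP-sensor cells are treated with LOPAC1280 compounds, then with hNppC peptide at 1 nM final. The cGMP-driven luminescence change over 20 min at room temperature is the read-out.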

[6] = target: Parathyroid hormone/parathyroid hormone-related peptide receptor (Homo sapiens) (UniProt Q03431); assay: qHTS for PTHR1 Agonists: Optimization Screen against the NCGC LOPAC library (AID 1347079);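 further: GloSensor cAMP luminescence in HEK-293 GP2 cells expressing human PTHR1 with IBMX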
Parathyroid hormone/parathyroid hormone-related peptide receptor (Homo sapiens), sequence (Q03431 whole entry, looked up): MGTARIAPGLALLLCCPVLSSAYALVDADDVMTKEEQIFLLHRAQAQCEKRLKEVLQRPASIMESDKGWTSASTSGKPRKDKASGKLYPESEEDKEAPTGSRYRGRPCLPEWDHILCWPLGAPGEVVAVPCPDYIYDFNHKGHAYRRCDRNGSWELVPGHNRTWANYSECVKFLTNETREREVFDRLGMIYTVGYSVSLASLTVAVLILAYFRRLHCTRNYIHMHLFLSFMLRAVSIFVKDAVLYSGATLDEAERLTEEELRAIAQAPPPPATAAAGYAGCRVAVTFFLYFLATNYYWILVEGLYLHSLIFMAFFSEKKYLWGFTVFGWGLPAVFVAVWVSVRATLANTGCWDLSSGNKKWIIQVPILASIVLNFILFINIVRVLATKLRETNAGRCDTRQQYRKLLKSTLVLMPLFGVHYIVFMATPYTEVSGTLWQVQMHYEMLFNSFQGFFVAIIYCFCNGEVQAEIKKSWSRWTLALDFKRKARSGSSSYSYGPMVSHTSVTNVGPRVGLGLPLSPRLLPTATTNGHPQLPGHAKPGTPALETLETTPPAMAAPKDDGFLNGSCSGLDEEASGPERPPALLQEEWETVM
Summary of the method: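 Agonist readout: GloSensor cAMP luminescence, read after 15 min at room temperature. HEK-293-derived GP2 line carries PTHR1; compounds tested as a titration for 1 hr at 37C in presence of IBMX. M-PTH (1-15) served as control.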

[7] = target: N-terminal Xaa-Pro-Lys N-methyltransferase 1 (Homo sapiens) (UniProt Q9BV86); assay: qHTS Assay for Inhibitors of N-terminal methyltransferase 1 (NTMT1): LOPAC validation of the NTMT1 SAHH-coupled ThioGlo3 Assay (AID 1347143);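 further: SAH from peptide methylation measured as thiol fluorescence via SAHH coupling and ThioGlo3; potency means the concentration at half of the fitted maximal effect; nearly all actives have a fitted effect of over 70% in size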
N-terminal Xaa-Pro-Lys N-methyltransferase 1 (Homo sapiens), sequence (Q9BV86 whole entry, looked up): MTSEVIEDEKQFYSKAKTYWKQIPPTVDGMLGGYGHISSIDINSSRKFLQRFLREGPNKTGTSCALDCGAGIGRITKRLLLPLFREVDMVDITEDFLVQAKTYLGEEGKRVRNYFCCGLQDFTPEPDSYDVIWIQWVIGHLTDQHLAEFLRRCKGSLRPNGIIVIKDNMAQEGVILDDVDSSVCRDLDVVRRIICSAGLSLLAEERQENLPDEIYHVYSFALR
Summary of the method: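 Inhibition of NTMT1 methylation of peptide SPKRIA is followed by converting SAH with SAHH and labelling the released thiol with ThioGlo3. Plates are read at 340/450nm before and 30 min after reagent addition, both at room temperature.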

[8] = target: Lysine-specific demethylase 5B (Homo sapiens) (UniProt Q9UGL1); assay: Optimization screen for KDM5B Histone Demethylases FDH coupled qHTS against the LOPAC library (AID 1347166)
Summary of the method: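 KDM5BDeltaAP (200nM final) preincubated 10 min with compound, then 12.5uM H3K4Me3, 25uM a-ketoglutarate, ascorbate, Fe(II), NAD+ and FDH added; 50mM HEPES pH 7.5, 0.01% Tween-20. NADH fluorescence (340/450 nm) change over 30 min, room temperature.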

[9] = qHTS to identify inhibitors of the type 1 interferon - major histocompatibility complex class I in skeletal muscle: primary screen against the NCATS LOPAC collection (AID 1347405);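 further: lytic HiBiT luminescence reporting HLA-B protein level; potency means the concentration at half of the fitted maximal effect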
Summary of the method: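 Luminescence from HiBiT fused to endogenous HLA-B in CRISPR-engineered human myoblasts served as the read-out. Cells received 4.0 ng/ml IFN-beta plus compound (seven concentrations, 1:4.3 steps, highest 46 uM final) for 24 hrs before lytic detection.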

[10] = qHTS for inhibitors of adenylyl cyclases using a fission yeast platform: a pilot screen against the NCATS LOPAC library (AID 1347410)
Summary of the method: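 Inhibition of GNAS-stimulated AC9 activity in S. pombe was inferred from derepression of a PKA-repressed fbp1-GFP reporter, measured as cytometric fluorescence after 18 h at 30C with compounds at up to 57 µM.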

[11] = target: Single-stranded DNA cytosine deaminase (Homo sapiens) (UniProt Q9GZX7); assay: Validation qHTS assay for inhibitors of Activation Induced Cytidine Deaminase (AID): AID signal (AID 1347429)
Single-stranded DNA cytosine deaminase (Homo sapiens), sequence (Q9GZX7 whole entry, looked up): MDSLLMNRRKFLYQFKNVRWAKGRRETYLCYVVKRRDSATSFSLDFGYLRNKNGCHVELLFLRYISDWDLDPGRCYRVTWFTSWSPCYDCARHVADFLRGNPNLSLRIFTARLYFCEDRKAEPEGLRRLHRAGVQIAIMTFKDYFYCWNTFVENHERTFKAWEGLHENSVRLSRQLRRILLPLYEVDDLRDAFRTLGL
Summary of the method: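 Fluorescence at 540 nm excitation and 590 nm emission reports ssDNA cytosine deamination by AID, with UDG in the same well. Compound-treated reactions ran 4 hr at room temperature with DJC20/DJC23 substrate, followed by 30 min NaOH treatment.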

[12] = Primary qHTS for inhibitors of La Crosse Virus (LACV) - induced cell death in SH-SY5Y cells (AID 1508616);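 further: top concentration of the series differs between compounds; higher means more rescue of cells from virus-induced death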
Summary of the method: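 Protection against LACV-induced cell death is scored in SH-SY5Y cells exposed to compounds and virus (0.01 MOI) for 6 days. Data normalized to virus-infected DMSO wells and virus-free DMSO wells.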

[13] = Counterscreen qHTS for small molecule stabilizers of the endoplasmic reticulum resident proteome: GLuc-NoTag assay (AID 1508627); further: potency means the concentration at half of the fitted maximal effect
Summary of the method: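 Luminescence of Gaussia luciferase secreted into the medium (coelenterazine, 0.07x final, unlysed cells) was the read-out. Human SH-SY5Y neuroblastoma cells constitutively secreting untagged GLuc received compound for 19 h, then 100 nM thapsigargin for 4 h.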

[14] = Confirmatory qHTS for small molecule stabilizers of the endoplasmic reticulum resident proteome: Secreted ER Calcium Modulated Protein (SERCaMP) assay (AID 1508628); further: potency means the concentration at half of the fitted maximal effect; nearly all actives have a fitted effect of over 40% in size
Summary of the method: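 SH-SY5Y cells stably expressing GLuc-SERCaMP, treated 16 h with compound (primary 1.53, 7.67, 38.3 uM; confirmation 11 concentrations, up to 76.6 uM), then 100 nM thapsigargin for 4 h. Secreted Gaussia luciferase in medium read by coelenterazine luminescence.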

[15] = Cell Viability qHTS for small molecule stabilizers of the endoplasmic reticulum resident proteome (AID 1508629); conditions: cell viability counter-screen, 100 nM thapsigargin for final 4 h;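 further: human SH-SY5Y neuroblastoma cells carrying the GLuc-SERCaMP reporter; compound exposure about 46 h in total before the viability read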
Papain (Carica papaya) = Papain (Carica papaya) (UniProt P00784); assay: Primary qHTS assay for inhibitors of the protease papain (AID 1645873);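 further: papain turnover of Z-FR-AMC read as the AMC fluorescence gain over 10 min; series mostly up to about 50 µM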
[16] = target: Metallo-beta-lactamase type 2 (Klebsiella pneumoniae) (UniProt C7C422); assay: qHTS to identify inhibitors of the New Delhi Metallo-beta-lactamase (NDM): assay validation screen against the NCATS LOPAC Collection (AID 1794843);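 further: nitrocefin turnover by NDM-1 measured as 485 nm absorbance at plateau; series mostly up to about 38 µM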
Metallo-beta-lactamase type 2 (Klebsiella pneumoniae), sequence (C7C422 whole entry, looked up): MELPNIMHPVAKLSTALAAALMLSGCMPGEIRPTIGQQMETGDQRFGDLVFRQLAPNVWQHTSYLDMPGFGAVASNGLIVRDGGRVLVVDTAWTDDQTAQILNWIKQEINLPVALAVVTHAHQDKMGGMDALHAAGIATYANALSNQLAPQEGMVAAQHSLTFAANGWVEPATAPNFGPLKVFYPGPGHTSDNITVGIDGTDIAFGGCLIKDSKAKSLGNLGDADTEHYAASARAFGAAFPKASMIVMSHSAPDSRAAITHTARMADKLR
Summary of the method: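 Enzyme 2 nM final, 50 mM HEPES pH 7.0, 1 uM ZnSO4, 0.01% Tween20; cpds in DMSO, preincub w/ enzyme; + nitrocefin (50 uM stock); A485 at plateau; no-enzyme column as blank.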

[17] = target: Glutathione peroxidase 1 (Homo sapiens) (UniProt P07203); assay: Primary qHTS Assay for Inhibitors of Recombinant Selenoprotein Glutathione Peroxidase 1 (GPX1) (AID 1845191); further: nearly all actives have a fitted effect of over 65% in size
Glutathione peroxidase 1 (Homo sapiens), sequence (P07203 whole entry, looked up): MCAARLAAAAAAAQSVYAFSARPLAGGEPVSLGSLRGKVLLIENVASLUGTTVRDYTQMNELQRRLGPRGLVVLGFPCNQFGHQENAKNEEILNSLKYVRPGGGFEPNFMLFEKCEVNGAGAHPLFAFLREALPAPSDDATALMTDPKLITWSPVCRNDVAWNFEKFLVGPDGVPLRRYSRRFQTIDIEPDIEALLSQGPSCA
Summary of the method: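 10 nM GPX1 + cpd, 30 min RT; start w/ 1 mM GSH, 0.5 mM cumene hydroperoxide, 0.5 mM NADPH, 100 nM GR, 0.01% BSA; buffer 50 mM Tris-HCl pH 7.5, 2 mM EDTA, 150 mM NaCl; Fl 340/450, 0 & 15 min.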

[18] = target: Phospholipid hydroperoxide glutathione peroxidase GPX4 (Homo sapiens) (UniProt P36969); assay: Primary qHTS Assay for Inhibitors of Recombinant Selenoprotein Glutathione Peroxidase 4 (GPX4) (AID 1845192); conditions: outcome: dose series up to 50 µM unless noted; further: nearly all actives have a fitted effect of over 65% in size
Phospholipid hydroperoxide glutathione peroxidase GPX4 (Homo sapiens), sequence (P36969 whole entry, looked up): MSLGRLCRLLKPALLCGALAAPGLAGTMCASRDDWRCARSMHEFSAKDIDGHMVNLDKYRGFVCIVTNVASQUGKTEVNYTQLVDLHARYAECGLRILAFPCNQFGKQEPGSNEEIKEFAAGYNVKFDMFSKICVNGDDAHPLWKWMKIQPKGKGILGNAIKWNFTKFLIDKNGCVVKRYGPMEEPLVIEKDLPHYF
Summary of the method: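 NADPH consumption, followed by fluorescence at 340/450 nm between 0 and 15 min, reports GPX4 activity via coupled glutathione reductase (100 nM). Enzyme 200 nM was pre-exposed to compound 30 min; 0.5 mM cumene hydroperoxide and 1 mM GSH served as substrates.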

[19] = qHTS assay to identify inhibitors of the type 1 interferon - major histocompatibility complex class I in skeletal muscle: Counter screen cell viability and HiBit confirmation (AID 1347412); conditions: iHSKM muscle cells + IFN-b, HiBiT or CellTiter-Glo, 24 h; HiBiT; further: potency means the concentration at half of the fitted maximal effect; nearly all actives have a fitted effect of over 60% in size
Summary of the method: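 Human myoblast knock-in line, 4.0 ng/ml IFN-beta stimulation, 24 h compound treatment. Endpoints: HiBiT lytic luminescence (HLA-B level) and CellTiter Glo (ATP). Dosing 12 concentrations, 3-fold steps, 46 uM highest final.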

SMILES: O=Nc1c(-c2c(O)[nH]c3ccccc23)[nH]c2ccccc12
- outcome [1]: inactive
- outcome [2]: inactive
- max response [3]: 1.55%
- Potency [4]: inactive
- Potency [5]: inactive
- outcome [6]: inactive
- Potency [7]: 20 µM (active)
- outcome [8]: inactive
- Potency [9]: 11.2 µM (active)
- outcome [10]: inactive
- Potency [11]: inactive
- outcome [12]: inactive
- Potency [13]: 15.8 µM (active)
- Potency [14]: 28.2 µM (active) and 4.47 µM (active)
- max response [15]: -10.5%
- Potency (Papain (Carica papaya)): inactive
- Potency [16]: inactive
- Potency [17]: inactive
- Potency [18]: inactive
- Potency [19]: 14 µM (active)
